In PubChem BioAssay (Tox21):
Records with an inconclusive call do not appear. Active and inactive are the calls of the source. Unless noted, the call rests on the fitted dose curve.

Legend:
[1] = Nuclear factor erythroid 2-related factor 2/antioxidant responsive element (Nrf2/ARE) small molecule agonists: qHTS cell viability counter screen in human keratinocytes (AID 1919968; active means well fitted curve in the direction sought with a large enough effect in the repeat runs; an effect the other way counts as inactive or inconclusive; further: nearly all actives have a fitted effect of over 55% in size; further: potency means the concentration at half of the fitted maximal effect)
Summary of the method: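 Seed 1,500 KeratinoSens cells per well, then incubate 5 h at 37 C/5% CO2. Add compounds in DMSO and incubate 23 h. Add CellTiter-Fluor, wait 1 h and read fluorescence.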

[2] = target: Gonadotropin-releasing hormone receptor (Homo sapiens) (UniProt P30968); test: Human gonadotropin-releasing hormone receptor (GnRHR) small molecule agonists, calcium flux assay in GnRHR-HEK293 cells (AID 1920063); further: nearly all actives have a fitted effect of over 35% in size
Gonadotropin-releasing hormone receptor (Homo sapiens), sequence (P30968 whole entry, looked up): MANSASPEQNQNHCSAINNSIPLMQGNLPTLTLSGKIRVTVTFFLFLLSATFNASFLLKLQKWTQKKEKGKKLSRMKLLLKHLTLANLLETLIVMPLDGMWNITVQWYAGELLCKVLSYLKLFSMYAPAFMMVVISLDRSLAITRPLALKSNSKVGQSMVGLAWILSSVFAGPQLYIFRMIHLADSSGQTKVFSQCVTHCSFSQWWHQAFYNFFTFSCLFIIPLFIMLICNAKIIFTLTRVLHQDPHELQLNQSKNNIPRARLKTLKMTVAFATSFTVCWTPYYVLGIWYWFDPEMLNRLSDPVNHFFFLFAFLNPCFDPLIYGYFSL
Summary of the method: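 Cells: HEK293 stably expressing human GnRHR. Steps: overnight (18 h) culture, 1 h calcium dye loading at 37 C, compound addition, kinetic fluorescence read at 480/540 nm. Each compound tested at 15 concentrations in triplicate.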

[3] = target: KiSS-1 receptor (Homo sapiens) (UniProt Q969F8); test: Human kisspeptin (KISS1R) small molecule agonists, calcium flux assay in KISS1R-HEK293 cells (AID 1920064; active means well fitted curve in the direction sought with a large enough effect in the repeat runs; an effect the other way counts as inactive or inconclusive)
KiSS-1 receptor (Homo sapiens), sequence (Q969F8 whole entry, looked up): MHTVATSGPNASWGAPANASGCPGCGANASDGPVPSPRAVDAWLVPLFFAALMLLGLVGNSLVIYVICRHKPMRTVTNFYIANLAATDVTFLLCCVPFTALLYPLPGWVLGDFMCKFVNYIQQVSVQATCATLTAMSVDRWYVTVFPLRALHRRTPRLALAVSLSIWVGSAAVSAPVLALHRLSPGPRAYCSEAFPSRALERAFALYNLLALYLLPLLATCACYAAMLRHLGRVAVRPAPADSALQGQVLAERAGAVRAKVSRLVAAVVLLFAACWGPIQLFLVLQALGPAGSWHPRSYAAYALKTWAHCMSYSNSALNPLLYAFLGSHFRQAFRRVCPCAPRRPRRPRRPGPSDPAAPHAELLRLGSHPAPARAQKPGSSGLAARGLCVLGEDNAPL
Summary of the method: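 Cells plated and incubated 18 h; dye added, 1 h at 37 C; compounds in DMSO pinned in; signal read at 480/540 nm every second for 3 min. Each compound tested at 15 concentrations in triplicate.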

[4] = G protein-coupled receptor (GPCR) small molecule agonists, calcium flux assay: HEK293 wild type cell line counter screen (AID 1920065)
Summary of the method: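 Counter-screen of the Tox21 10K library for non-specific calcium release: dye-loaded cells received compounds in DMSO and were monitored by kinetic fluorescence (480/540 nm, 3 min). Fifteen concentrations, run in triplicate.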

[5] = p53 small molecule agonists, cell-based qHTS assay with human liver microsomes (AID 1963577);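 further: p53 response element beta-lactamase reporter cells with liver microsomes plus NADPH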
Summary of the method: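 16 h, 37 C exposure of p53RE-bla cells to compounds with human liver microsomes and NADPH (0.5 mg/mL final each); detection via LiveBLAzer mixture, 2 h dark at room temperature.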

[6] = p53 small molecule agonists, cell-based qHTS assay with rat liver microsomes (AID 1963578)
Summary of the method: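 With rat liver microsomes and NADPH present (0.5 mg/mL final each), p53RE-bla cells are treated with compound for 16 h at 37 C. LiveBLAzer detection mixture is then applied for 2 h at room temperature in the dark.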

[7] = p53 small molecule agonists, cell-based qHTS assay with human liver microsomes: qHTS cell viability counter screen (AID 1963579); further: nearly all actives have a fitted effect of over 45% in size; further: potency means the concentration at half of the fitted maximal effect
Summary of the method: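 In this multiplexed counter screen, the reporter plates were subsequently treated with CellTiter-Glo so that cell viability, reflected by luminescence, could be recorded for p53RE-bla cells dosed 16 h with compounds under microsomal activation (HLM and NADPH).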

[8] = p53 small molecule agonists, cell-based qHTS assay with rat liver microsomes: qHTS cell viability counter screen (AID 1963580); further: nearly all actives have a fitted effect of over 45% in size; further: potency means the concentration at half of the fitted maximal effect
Summary of the method: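 In HCT-116 cells carrying a p53 response element-bla reporter, compounds were metabolically activated in situ by rat liver microsomes with NADPH over 16 h. Cell ATP content then served as the cytotoxicity measure.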

[9] = p53 small molecule agonists, cell-based qHTS assay: qHTS cell viability counter screen (AID 1963581); further: nearly all actives have a fitted effect of over 45% in size
Summary of the method: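 Cells: HCT-116 with p53 response element-driven beta-lactamase. Treatment: 16 h, 37 C, compounds in DMSO. Read: CellTiter-Glo luminescence after 30 min RT.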

[10] = p53 small molecule agonists, cell-based qHTS assay (AID 1963582; active means well fitted activation curve with a large enough effect in the signal ratio in the repeat runs, not every such curve was filed as active; the % refers to the signal ratio)
Summary of the method: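 Quantitative HTS in p53RE-bla cells: after a 5 h settling period, compounds delivered in DMSO were left on cells for 16 h at 37 C, and reporter induction was measured as fluorescence following 2 h substrate loading.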

[11] = target: 5-hydroxytryptamine receptor 2A (Homo sapiens) (UniProt P28223); test: 5-hydroxytryptamine receptor 2A (HTR2A) small molecule antagonists, cell-based qHTS assay (AID 1963586); further: nearly all actives have a fitted effect of over 45% in size; further: potency means the concentration at half of the fitted maximal effect
5-hydroxytryptamine receptor 2A (Homo sapiens), sequence (P28223 whole entry, looked up): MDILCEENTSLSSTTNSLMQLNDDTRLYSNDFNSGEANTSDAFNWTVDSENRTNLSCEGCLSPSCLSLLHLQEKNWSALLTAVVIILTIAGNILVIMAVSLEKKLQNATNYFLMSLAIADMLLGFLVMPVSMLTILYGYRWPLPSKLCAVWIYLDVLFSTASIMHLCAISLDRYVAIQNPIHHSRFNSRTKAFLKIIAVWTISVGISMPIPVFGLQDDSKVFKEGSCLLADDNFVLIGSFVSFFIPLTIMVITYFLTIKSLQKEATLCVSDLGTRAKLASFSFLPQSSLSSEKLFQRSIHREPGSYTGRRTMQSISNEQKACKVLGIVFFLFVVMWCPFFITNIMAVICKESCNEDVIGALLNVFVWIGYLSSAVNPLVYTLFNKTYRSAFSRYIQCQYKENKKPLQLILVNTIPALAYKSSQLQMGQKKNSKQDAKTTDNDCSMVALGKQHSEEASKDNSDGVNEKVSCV
Summary of the method: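 Antagonist-mode intracellular calcium assay: DOI (4 nM) added after 5 min compound pre-incubation at room temperature to dye-loaded HTR2A-CHO cells. Fluorescence followed for 3 min, sampled every second.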

[12] = target: 5-hydroxytryptamine receptor 2A (Homo sapiens) (UniProt P28223); test: 5-hydroxytryptamine receptor 2A (HTR2A) small molecule agonists, cell-based qHTS assay (AID 1963587); further: nearly all actives have a fitted effect of over 30% in size; further: potency means the concentration at half of the fitted maximal effect
Summary of the method: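 HTR2A-CHO cells, plated 18 h at 37 C/5% CO2, dye-loaded 1 h at 37 C; compounds in DMSO added by pin tool (agonist mode). Intracellular calcium flux read as kinetic fluorescence on FDSS over 2 min at 1 s intervals.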

[13] = target: Muscarinic acetylcholine receptor M1 (Homo sapiens) (UniProt P11229); test: Cholinergic receptor muscarinic 1 (CHRM1) small molecule antagonists, cell-based qHTS assay (AID 1963588); further: nearly all actives have a fitted effect of over 40% in size; further: potency means the concentration at half of the fitted maximal effect
Muscarinic acetylcholine receptor M1 (Homo sapiens), sequence (P11229 whole entry, looked up): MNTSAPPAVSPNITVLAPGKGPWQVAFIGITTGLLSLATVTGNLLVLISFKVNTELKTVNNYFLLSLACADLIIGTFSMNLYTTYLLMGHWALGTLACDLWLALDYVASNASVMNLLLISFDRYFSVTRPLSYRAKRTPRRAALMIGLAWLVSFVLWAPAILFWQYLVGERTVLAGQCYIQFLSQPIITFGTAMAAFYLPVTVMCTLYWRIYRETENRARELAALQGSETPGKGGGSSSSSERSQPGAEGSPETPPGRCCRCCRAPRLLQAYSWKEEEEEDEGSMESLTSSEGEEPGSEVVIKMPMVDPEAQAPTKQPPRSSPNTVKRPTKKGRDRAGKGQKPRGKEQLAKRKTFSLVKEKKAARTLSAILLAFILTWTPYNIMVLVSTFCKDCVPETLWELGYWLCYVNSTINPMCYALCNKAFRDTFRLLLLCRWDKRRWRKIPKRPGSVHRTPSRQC
Summary of the method: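 CHRM1-CHO calcium-flux assay, antagonist mode. Cells were seeded 18 h, dye-loaded 1 h at 37 C and given compound for 5 min at RT, then acetylcholine was added at 50nM. FDSS fluorescence was read 3 min; 15 concentrations, three runs.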

[14] = target: Muscarinic acetylcholine receptor M1 (Homo sapiens) (UniProt P11229); test: Cholinergic receptor muscarinic 1 (CHRM1) small molecule agonists, cell-based qHTS assay (AID 1963589); further: nearly all actives have a fitted effect of over 35% in size
Summary of the method: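 Agonist-mode qHTS in CHO cells stably carrying human muscarinic M1. Intracellular calcium is tracked by fluorescence every second after compound transfer; each compound runs at 15 concentrations in three independent runs.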

[15] = cAMP Responsive Elements (CRE) small molecule agonists, cell-based qHTS assay (AID 1963590)
Summary of the method: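 Agonist mode qHTS in CRE-bla HEK 293T cells: compounds dosed from DMSO for 3 h at 37 C/5% CO2, followed by LiveBLAzer B/G FRET substrate for 2 h at room temperature.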

[16] = target: D(2) dopamine receptor (Homo sapiens) (UniProt P14416); test: Dopamine D2 receptor (DRD2) small molecule agonists, cell-based qHTS assay (AID 1963594); further: nearly all actives have a fitted effect of over 35% in size
D(2) dopamine receptor (Homo sapiens), sequence (P14416 whole entry, looked up): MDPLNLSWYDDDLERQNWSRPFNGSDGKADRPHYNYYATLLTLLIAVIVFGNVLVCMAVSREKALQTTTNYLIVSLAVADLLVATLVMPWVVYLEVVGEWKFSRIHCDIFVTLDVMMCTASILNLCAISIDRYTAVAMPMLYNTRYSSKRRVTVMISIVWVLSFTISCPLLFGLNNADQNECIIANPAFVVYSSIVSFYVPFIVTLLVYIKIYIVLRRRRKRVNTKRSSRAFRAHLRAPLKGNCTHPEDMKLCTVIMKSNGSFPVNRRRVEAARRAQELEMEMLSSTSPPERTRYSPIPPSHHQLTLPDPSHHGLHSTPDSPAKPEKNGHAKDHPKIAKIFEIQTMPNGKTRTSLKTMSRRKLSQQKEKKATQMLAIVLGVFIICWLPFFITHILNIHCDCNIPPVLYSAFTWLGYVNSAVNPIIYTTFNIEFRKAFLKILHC
Summary of the method: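 HEK293 cells stably expressing DRD2 were cultured 24 h at 37 C, then given Ro20-1724 (0.1 mM final) and compounds for 10 min at room temperature. NKH477 (200nM) was then added for 30 min. cAMP was read by HTRF.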

[17] = target: Beta-2 adrenergic receptor (Homo sapiens) (UniProt P07550); test: Adrenergic beta2 receptor (ADRB2) small molecule antagonists, cell-based qHTS assay (AID 1963592); further: nearly all actives have a fitted effect of over 50% in size; further: potency means the concentration at half of the fitted maximal effect
Beta-2 adrenergic receptor (Homo sapiens), sequence (P07550 whole entry, looked up): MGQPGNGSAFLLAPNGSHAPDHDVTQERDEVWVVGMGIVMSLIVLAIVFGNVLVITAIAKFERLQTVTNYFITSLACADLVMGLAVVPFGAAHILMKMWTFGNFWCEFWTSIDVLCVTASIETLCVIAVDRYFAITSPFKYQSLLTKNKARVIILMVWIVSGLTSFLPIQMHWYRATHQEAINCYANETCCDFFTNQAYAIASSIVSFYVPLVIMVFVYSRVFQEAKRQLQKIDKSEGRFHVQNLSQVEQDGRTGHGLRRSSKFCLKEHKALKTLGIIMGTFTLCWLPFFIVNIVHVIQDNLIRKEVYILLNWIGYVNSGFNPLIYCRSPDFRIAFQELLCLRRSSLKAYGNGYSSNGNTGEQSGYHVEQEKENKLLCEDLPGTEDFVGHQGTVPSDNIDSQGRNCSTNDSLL
Summary of the method: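 Cells (CHO, stable ADRB2 overexpression) incubated 18-20hr at 37C; compounds added from DMSO; agonist mix (1nM isoproterenol, 100uM IBMX, 25uM Ro-20-1724) added; 0.5hr RT; d2-cAMP and anti-cAMP-cryptate added; 1hr RT; 665/615 nm read.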

[18] = target: D(2) dopamine receptor (Homo sapiens) (UniProt P14416); test: Dopamine D2 receptor (DRD2) small molecule antagonists, cell-based qHTS assay (AID 1963595; active means well fitted inhibition curve with a large enough effect in the signal ratio in the repeat runs, with a control signal flat; the % refers to the signal ratio)
Summary of the method: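 HEK293 cells stably expressing DRD2 were preincubated with 0.1 mM Ro20-1724, then with compound for 10 min at room temperature. Cells were stimulated with 200 nM NKH477 plus 12 nM quinpirole for 30 min, and cAMP was read by HTRF.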

[19] = cAMP Responsive Elements (CRE) small molecule antagonists, cell-based qHTS assay (AID 1963591; active means well fitted inhibition curve with a large enough effect in the signal ratio in the repeat runs, not every such curve was filed as active; the % refers to the signal ratio)
Summary of the method: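 Antagonist mode: test compounds are co-incubated with the adenylyl cyclase activator NKH477 (0.25 uM final) on CRE-bla HEK293T cells for 3 h at 37 °C, followed by LiveBLAzer substrate loading.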

[20] = Nuclear factor erythroid 2-related factor 2/antioxidant responsive element (Nrf2/ARE) small molecule agonists: luciferase reporter gene qHTS assay in human keratinocytes (AID 1919969); further: nearly all actives have a fitted effect of over 35% in size; further: potency means the concentration at half of the fitted maximal effect

Measured: Potency

N#CC(Br)(Br)C(N)=O
inactive: [1] | [2] | [3] | [4] | [5] | [6] | [7] | [8] | [9] | [10] | [11] | [12] | [14] | [15] | [16]
active: [13] 0.0047 µM

Cc1cc(=O)[nH]o1
inactive: [1] | [2] | [3] | [4] | [5] | [6] | [7] | [8] | [9] | [10] | [11] | [12] | [13] | [14] | [15] | [17] | [16] | [18]

c1coc(-c2nc3ccccc3[nH]2)c1
inactive: [1] | [2] | [3] | [4] | [5] | [6] | [7] | [8] | [9] | [10] | [11] | [12] | [13] | [14] | [15] | [19] | [17] | [16] | [18]

Clc1cccc(SC2CCNCC2)n1
active: [12] 0.0849 µM | [17] 15 µM
inactive: [1] | [20] | [3] | [4] | [15] | [19] | [16] | [18]

CCCN(CC)CC1COC2(CCC(C(C)(C)C)CC2)O1 (configuration not stated)
inactive: [1] | [2] | [3] | [4] | [5] | [6] | [7] | [8] | [9] | [10] | [13] | [14] | [15] | [19] | [17] | [16] | [18]
active: [11] 10.6 µM | [12] 43.6 µM

CCCN(CCC)c1c([N+](=O)[O-])cc(S(N)(=O)=O)cc1[N+](=O)[O-]
inactive: [20] | [3] | [4] | [11]
active: [1] 51.8 µM | [7] 38.8 µM | [8] 49.4 µM | [12] 37 µM

CNC(=O)/C=C(\C)OP(=O)(OC)OC
inactive: [1] | [20] | [4] | [8] | [9] | [11] | [12] | [13] | [14] | [15] | [19] | [17] | [16] | [18]

Clc1cc(C(Cl)(Cl)Cl)cnc1Cl
inactive: [1] | [2] | [3] | [4] | [5] | [6] | [7] | [8] | [9] | [10] | [11] | [12] | [13] | [14] | [15] | [19] | [17] | [16] | [18]

CCOP(=O)(NC(C)C)Oc1ccc(SC)c(C)c1 (configuration not stated)
inactive: [1] | [3] | [4] | [8] | [10] | [11] | [13] | [14] | [18]
active: [20] 15.4 µM

CCCN1CCC[C@@H]2Cc3nc(N)ncc3C[C@H]21
active: [12] 8.49 µM
inactive: [1] | [20] | [4] | [5] | [6] | [9] | [10] | [11] | [13] | [14] | [19] | [17] | [18]

CC(Oc1cc(Cl)c(Cl)cc1Cl)C(=O)O (configuration not stated)
inactive: [1] | [20] | [3] | [4] | [7] | [8] | [9] | [11] | [12] | [14] | [17] | [16] | [18]

c1csc(-c2ccc(-c3cccs3)s2)c1
active: [20] 8.63 µM
inactive: [1] | [3] | [4] | [7] | [8] | [9] | [12] | [13] | [14] | [17] | [18]

CC1=C2C[C@H]3[C@@H](CC=C4C[C@@H](O)CC[C@@]43C)[C@@H]2CC[C@]12O[C@@H]1C[C@H](C)CN[C@H]1[C@H]2C
active: [1] 11.9 µM
inactive: [20] | [3] | [5] | [6] | [7] | [8] | [9] | [10] | [11] | [14] | [15] | [17] | [16] | [18]
